PBM binding z-score data for 40 sequences are collected here from the supplement of paper PMC6555819.

The subject of one assay is PPARg:RXRa 90nM:30nM, anti-RXR (NR concentration 90 nM, RXRa partner concentration 30 nM). The assay is described as follows: PBM binding z-score (relative to random genomic background probes); higher = stronger binding; sequences stand for … in GC…GCGATTGACAGCGTAGAATGAAGG
In outline:
(§1)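 Probes were double-stranded and carried 34-nt variable regions with direct-repeat seeds, single-nucleotide variants, half-site ablations and random human genomic background sequences, printed on custom Agilent 4×180K protein-binding microarrays. Arrays were incubated 1 h with ligand-free nuclear receptor dimers in PBS pH 7.4, 2% milk, 0.02% Triton X-100, 1 mM DTT, 0.2 mg/mL BSA and 0.4 mg/ml salmon testes DNA. Antibodies against each partner (one per run) detected binding, and scanned fluorescence was regression-normalized. Binding z-scores use the random background probes as reference.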
Sequence CCTAGTGGGCCATTCAGAGGTCATTGATCATATG showed a PBM binding z-score of 2.3.
Still for that read-out and setting: next, TAGCCTAGGTCATGGTCCAGTATACCACGCGAAC: 1.94; CAAACTAGGTCAAAGGTCTAAGTCGAGCCAACCA: 11.8; CCTACTGGGCCATCAGGTCATAGATATCAACGTT: 3.15.
Still for that read-out and setting: next, TCTATTAGTTGGTTAGGGCAACCGAAACAGCGGA: 2.57; CGTCCAAGGTTAGCAGGTCAGTGAAAGCGACGTG: 1.04; GGTGCTAGGTCAGGTTGGTCAGCTAACGGGTACG: 1.35.
On the same count and under the same terms, next, TTACCAAGGTGGGCTGAGGTCGTTGATCCAACTC: -0.0469; CAAACTAGGTCAAAGGTCATAGTCGAGCCAACCA: 13.1.
GCTGTTAGTTGAAAGGGCAACCGAATGATTCTCG came in with a PBM binding z-score of 2.33.
The same measure, in the same setting: next, CGAACTAGGTCAGCCAGGACAGTGAATACATTGA: 4.35; CCTACTGGGCCATCAGGTCATGGATATCAACGTT: 3.37.
GGAACGAGGGCATTCGAGTTGATGGCATGGCGAT yielded a PBM binding z-score of -0.326.
Still for that read-out and setting: next, TAGCCTTGGTCAGATCGGGCCAGTATACGCTATA: -0.566; AGAATGAGGTTAAGATCAGGGACACAGAATACAT: 1.85.
Regarding AGTCAAAGTTCACTAGGTGACGTAAGATTCAGCT, the PBM binding z-score came to 6.5.
As for GCTGCTAGGTCAACTGATGGTCAGTTAAAGCTCG, the PBM binding z-score amounted to 2.06.
The same measure, in the same setting: next, GGCACGAGGGCATTCGAGTTGATAGCATGGCGAT: -0.229.
Still for that read-out and setting: next, ACTCGGAGGACAAAGGTCAGAGCAACGCCAGTGA: 7.18.
The sequence ACTCGGAGAACAAAGGTCAGAGCTACGCCAGTGA came in with a PBM binding z-score of 6.07.
In turn, TAGCCTAGGTCATGGGCCCGTATACCACGCGAAC came in with a PBM binding z-score of 2.09.
Take ATATGTAGATTAAGGGTCATTCAGGTTGGTTCGC: the PBM binding z-score is 7.43.
CGTCAAAGTTCAACCAAGGTAACGTAAAGCACGC registered a PBM binding z-score of 4.77.
GATACAGGGTCAGTTAGAGGCCAGAGTATGGAAA had a PBM binding z-score of 1.45.
Still for that read-out and setting: next, ACATGTAGGTTAGCTGGGGTCATTCAGACTAGGC: 3.39; TCTATTAGTTGATTAGGGCAAACGAAACAGCGGA: 2.29.
Same read-out and setting: next, AGTCAAAGTTCAGGACGAGGTAACCTAAAGCACG: 3.75; CGTCCAAGGTCAGGGAGGTCAGTGAATGCCGAGT: 3.13; GCGACTGGGGCATCAGCAGGTTAACATAACTTAA: 0.609.
Same read-out and setting: next, CCTACTGGGCCAAGGTCATTGATCAGTCAAAGCA: 3.81.
TAGCCTAGGTCATGCGGGCCAGTCTAGTGTCGGC gave a PBM binding z-score of 0.877.
On the same count and under the same terms, next, ATCGAAAGGTCGAAGGTGAGTTTACCCACCCGAA: 3.81; GCAGACAGGTGAAACGTAGGTAACTCAGGGTGGC: -0.0243; TCATACAGGTGAAGGTAACTCAGGTACGCAGTCG: 3.04.
Still for that read-out and setting: next, TAGCCTAGGTCATTCAGGGGCCAATATAGAAAGC: 1.51.
As to CCTCACGGGTCAAGGTTATAGCACGGGTGGTACG, the PBM binding z-score turned out to be 2.35.
The same measure, in the same setting: next, TCGAGTGGGTTAGTCGGGGCATTCAGCCAACATA: 0.719; CAAACTAGGCCAAAGGTCAAAGTCGAGCCAACCA: 11.5; CAAACTAGGGCACCGGAAGGTCAAAGTCCGCATG: 5.06.
Still for that read-out and setting: next, CTCGAAATGTCGGTTGAGGTGAGTATACGGATAA: -0.0265.

The test system of another assay is PPARg:RXRa DBDmut IVT, anti-RXR (DBD mutation: RXRa K156A/R161A, NR concentration 270 nM, RXRa partner concentration 90 nM). Described as above. In outline: as §1
The sequence CCTAGTGGGCCATTCAGAGGTCATTGATCATATG showed a PBM binding z-score of 4.41.
TAGCCTAGGTCATGGTCCAGTATACCACGCGAAC returned a PBM binding z-score of 2.
In the case of CAAACTAGGTCAAAGGTCTAAGTCGAGCCAACCA, the PBM binding z-score stood at 8.53.
Still for that read-out and setting: next, CCTACTGGGCCATCAGGTCATAGATATCAACGTT: 4.5; TCTATTAGTTGGTTAGGGCAACCGAAACAGCGGA: 1.47.
The same measure, in the same setting: next, CGTCCAAGGTTAGCAGGTCAGTGAAAGCGACGTG: 2; GGTGCTAGGTCAGGTTGGTCAGCTAACGGGTACG: 2.64; TTACCAAGGTGGGCTGAGGTCGTTGATCCAACTC: -0.241.
The same measure, in the same setting: next, CAAACTAGGTCAAAGGTCATAGTCGAGCCAACCA: 8.7; GCTGTTAGTTGAAAGGGCAACCGAATGATTCTCG: 0.247.
CGAACTAGGTCAGCCAGGACAGTGAATACATTGA showed a PBM binding z-score of 7.76.
Still for that read-out and setting: next, CCTACTGGGCCATCAGGTCATGGATATCAACGTT: 4.54; GGAACGAGGGCATTCGAGTTGATGGCATGGCGAT: 3; TAGCCTTGGTCAGATCGGGCCAGTATACGCTATA: -0.7.
On the same count and under the same terms, next, AGAATGAGGTTAAGATCAGGGACACAGAATACAT: 3.45.
The same measure, in the same setting: next, AGTCAAAGTTCACTAGGTGACGTAAGATTCAGCT: 3.75.
Sequence GCTGCTAGGTCAACTGATGGTCAGTTAAAGCTCG showed a PBM binding z-score of 4.66.
For GGCACGAGGGCATTCGAGTTGATAGCATGGCGAT, the PBM binding z-score worked out at 1.63.
Consider ACTCGGAGGACAAAGGTCAGAGCAACGCCAGTGA, for which the PBM binding z-score was determined as 0.873.
Regarding ACTCGGAGAACAAAGGTCAGAGCTACGCCAGTGA, the PBM binding z-score was 0.49.
On the same count and under the same terms, next, TAGCCTAGGTCATGGGCCCGTATACCACGCGAAC: 1.21; ATATGTAGATTAAGGGTCATTCAGGTTGGTTCGC: 1.15; CGTCAAAGTTCAACCAAGGTAACGTAAAGCACGC: 0.703.
Same read-out and setting: next, GATACAGGGTCAGTTAGAGGCCAGAGTATGGAAA: 1.02.
Same read-out and setting: next, ACATGTAGGTTAGCTGGGGTCATTCAGACTAGGC: 5.83.
Turning to TCTATTAGTTGATTAGGGCAAACGAAACAGCGGA, the PBM binding z-score came out at 1.88.
Sequence AGTCAAAGTTCAGGACGAGGTAACCTAAAGCACG gave a PBM binding z-score of -0.128.
Take CGTCCAAGGTCAGGGAGGTCAGTGAATGCCGAGT: the PBM binding z-score is 2.94.
GCGACTGGGGCATCAGCAGGTTAACATAACTTAA: the PBM binding z-score was found to be 3.98.
The same measure, in the same setting: next, CCTACTGGGCCAAGGTCATTGATCAGTCAAAGCA: 3.5; TAGCCTAGGTCATGCGGGCCAGTCTAGTGTCGGC: 1.3; ATCGAAAGGTCGAAGGTGAGTTTACCCACCCGAA: 0.357.
For GCAGACAGGTGAAACGTAGGTAACTCAGGGTGGC, the PBM binding z-score stood at 1.69.
Sequence TCATACAGGTGAAGGTAACTCAGGTACGCAGTCG registered a PBM binding z-score of 3.17.
Same read-out and setting: next, TAGCCTAGGTCATTCAGGGGCCAATATAGAAAGC: 1.85; CCTCACGGGTCAAGGTTATAGCACGGGTGGTACG: 0.0332.
Same read-out and setting: next, TCGAGTGGGTTAGTCGGGGCATTCAGCCAACATA: 1.67; CAAACTAGGCCAAAGGTCAAAGTCGAGCCAACCA: 7.14; CAAACTAGGGCACCGGAAGGTCAAAGTCCGCATG: 7.77.
The same measure, in the same setting: next, CTCGAAATGTCGGTTGAGGTGAGTATACGGATAA: -0.0159.
